Source: PubChem BioAssay (NCI)
This is part of a sample that, as a whole, favours compounds with a hit. Of some 83,000 tested, about 20% had one in any assay.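 A percent growth of 40 corresponds to 60% growth inhibition; 0 means no net growth; -100 means all cells died. Active threshold: below 10.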 Values without a mark were called inactive. Active and inactive are the calls of the source.

Legend:
Experiment in all cases: NCI-60 one-dose screen, 48 h (100 = growth as untreated, 0 = no growth, -100 = all killed)
NCI-H23 lung = conditions: 10 µM unless noted
NCI-H226 lung = conditions: 10 µM unless noted
NCI-H322M lung = conditions: 10 µM unless noted
HOP-62 NSCLC = conditions: 10 µM unless noted
NCI-H460 lung = conditions: 10 µM unless noted
HOP-92 NSCLC = conditions: 10 µM unless noted
NCI-H522 lung = conditions: 10 µM unless noted
A549/ATCC NSCLC = conditions: 10 µM unless noted
786-0 renal = conditions: 10 µM unless noted
COLO 205 colon = conditions: 10 µM unless noted
DU-145 prostate = conditions: 10 µM unless noted
K-562 leukemia = conditions: 10 µM unless noted
MALME-3M melanoma = conditions: 10 µM unless noted
MDA-MB-231 breast = conditions: 10 µM unless noted
RXF 393 renal = conditions: 10 µM unless noted
SF-268 CNS = conditions: 10 µM unless noted
SF-295 CNS = conditions: 10 µM unless noted
SF-539 CNS = conditions: 10 µM unless noted
UACC-257 melanoma = conditions: 10 µM
M14 melanoma = conditions: 10 µM unless noted

SMILES	growth (NCI-H23 lung)	growth (NCI-H226 lung)	growth (NCI-H322M lung)	growth (HOP-62 NSCLC)	growth (NCI-H460 lung)	growth (HOP-92 NSCLC)	growth (NCI-H522 lung)	growth (A549/ATCC NSCLC)	growth (786-0 renal)	growth (COLO 205 colon)	growth (DU-145 prostate)	growth (K-562 leukemia)	growth (MALME-3M melanoma)	growth (MDA-MB-231 breast)	growth (RXF 393 renal)	growth (SF-268 CNS)	growth (SF-295 CNS)	growth (SF-539 CNS)	growth (UACC-257 melanoma)	growth (M14 melanoma)
O=C(Nc1ccccc1)Nc1nc2ccc([N+](=O)[O-])cc2s1	0.812% (active)	0.421% (active)	10%	8.52% (active)	4.82% (active)	-22.2% (active)	3.38% (active)	8.07% (active)	14.1%	-26.1% (active)	14.7%	5.58% (active)	-10.8% (active)	-5.6% (active)	-21.6% (active)	13.4%	2.83% (active)	9.38% (active)	-8.53% (active)	13%
COc1ccc(C(=O)n2cc(C=O)c3ccccc32)cc1	101%	96.7%	95.2%	124%	110%	83.1%	98.6%	98.6%	102%	114%	105%	82.1%	93.2%	91.8%	106%	92.5%	99.6%	89.2%	103%	82.8%
CCOC(=O)c1c(NC(=O)c2ccc(F)cc2F)sc2c1CCC(=O)C2	103%	107%	102%	104%	102%	107%	51.6%	92.8%	100%	109%	94.9%	86.7%	118%	97.2%	117%	91.9%	95.1%	79.3%	102%	111%
CN(C)CCn1c2ccc(N)cc2c2nc3ccccc3nc21	28.2%	34.3%	34.7%	31.5%	6.26% (active)	47.7%	30.1%	25.8%	35.6%	9.4% (active)	25.3%	13.7%	44.1%	32.7%	35.4%	43.4%	32.3%	21.3%	38.4%	35.9%
NC(=O)N1N=C(c2cc3ccccc3oc2=O)CC1c1cn(-c2ccccc2)nc1-c1ccc(Cl)cc1 (stereo not given)	41.8%	50.4%	52%	43.1%	22.2%	42.6%	45.2%	29.6%	39.3%	28.8%	56.6%	27.4%	69.6%	54.3%	88.2%	54.5%	19.6%	42.8%	59.5%	43.9%
CCOC(=O)c1c(NC(=O)c2cccc(C(F)(F)F)c2)sc2c(CN3CCN(C)CC3)c(O)ccc12	53.4%	83.8%	8.01% (active)	38.8%	-64.4% (active)	30.7%	-14.4% (active)	32%	-83.6% (active)	-55.1% (active)	-85.6% (active)	1.42% (active)	-86.6% (active)	-75.5% (active)	35.1%	26.2%	-81% (active)	-94.7% (active)	28.1%	-54.6% (active)
CC1(C)CC[C@]2(C(=O)O)CC[C@]3(C)C(=CCC4[C@@]5(C)C[C@@H](O)[C@@H]6OC(c7cccc([N+](=O)[O-])c7)OC[C@@]6(C)C5CC[C@]43C)C2C1 (stereo not given in full)	73.6%	77.2%	41.7%	65.2%	65.4%	69.1%	71.8%	37.1%	90.9%	53%	60.1%	44.9%	86.7%	82%	85.3%	74.6%	36.8%	83.7%	103%	72.8%
